# Values joined by “and” are separate entries in the source; they are usually repeats but may differ in a detail not shown here. Equal entries are not always repeated. Results filed as inconclusive are left out. A call without a number means that no potency is given here. Active and inactive are the calls of the source. Unless noted, calls follow the shape of the dose curve; as a rule, active = well fitted curve in the direction sought with a large enough effect; inconclusive = small, poorly fitted or top-dose-only effect, or another doubt; inactive = no such curve, though single readings can be large; an effect the other way counts as inactive or inconclusive.
# How the values were obtained:
# [1] = molecular target: Voltage-gated inwardly rectifying potassium channel KCNH2 (Homo sapiens) (UniProt Q12809); assay: qHTS Assay for Small Molecule Inhibitors of the Human hERG Channel Activity (AID 588834);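 also: lower thallium flux fluorescence means stronger hERG block; nearly all actives have a fitted effect of over 50% in size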; also: potency is read from the fitted curve at half-maximal effect
# Sequence of Voltage-gated inwardly rectifying potassium channel KCNH2 (Homo sapiens) (Q12809 whole entry, looked up): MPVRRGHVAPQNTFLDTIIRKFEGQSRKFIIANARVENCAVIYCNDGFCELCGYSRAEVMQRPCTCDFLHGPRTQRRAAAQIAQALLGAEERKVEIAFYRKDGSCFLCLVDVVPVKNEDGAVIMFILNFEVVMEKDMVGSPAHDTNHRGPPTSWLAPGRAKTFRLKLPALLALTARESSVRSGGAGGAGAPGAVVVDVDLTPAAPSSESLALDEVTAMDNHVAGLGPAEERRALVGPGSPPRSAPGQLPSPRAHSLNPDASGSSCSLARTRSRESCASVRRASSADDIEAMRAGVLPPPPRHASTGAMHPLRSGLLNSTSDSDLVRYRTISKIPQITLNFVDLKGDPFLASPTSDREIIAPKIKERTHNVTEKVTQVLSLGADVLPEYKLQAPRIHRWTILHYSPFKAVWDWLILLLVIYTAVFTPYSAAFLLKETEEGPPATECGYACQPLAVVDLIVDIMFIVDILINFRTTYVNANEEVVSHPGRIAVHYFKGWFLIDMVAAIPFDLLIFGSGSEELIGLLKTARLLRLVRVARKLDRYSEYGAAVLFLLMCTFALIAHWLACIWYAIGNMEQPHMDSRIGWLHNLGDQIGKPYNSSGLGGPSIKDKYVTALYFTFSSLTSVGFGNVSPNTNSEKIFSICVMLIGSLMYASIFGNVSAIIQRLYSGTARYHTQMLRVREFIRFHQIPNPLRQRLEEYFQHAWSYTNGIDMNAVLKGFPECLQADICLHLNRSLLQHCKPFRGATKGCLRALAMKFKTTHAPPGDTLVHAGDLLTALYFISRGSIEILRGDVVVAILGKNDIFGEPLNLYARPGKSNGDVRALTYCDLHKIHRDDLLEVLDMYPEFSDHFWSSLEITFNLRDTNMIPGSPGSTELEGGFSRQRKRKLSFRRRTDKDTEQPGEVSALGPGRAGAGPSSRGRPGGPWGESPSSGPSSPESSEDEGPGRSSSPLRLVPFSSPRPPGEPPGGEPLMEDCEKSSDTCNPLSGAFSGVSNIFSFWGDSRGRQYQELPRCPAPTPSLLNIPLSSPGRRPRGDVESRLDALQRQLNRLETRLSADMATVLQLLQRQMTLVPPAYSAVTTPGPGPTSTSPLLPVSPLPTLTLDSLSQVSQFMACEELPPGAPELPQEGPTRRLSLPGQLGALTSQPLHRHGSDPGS
# Outline: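 Blockade is seen as reduced FluxOR thallium-flux fluorescence in U2OS cells expressing hERG from a BacMam construct, in Opti-MEM with 2% FCS. Concentration-response data fitted to the Hill equation for AC50.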
# [2] = molecular target: Luciferin 4-monooxygenase (Photinus pyralis) (UniProt P08659); assay: Biochemical firefly luciferase enzyme assay for NPC (AID 624030); also: nearly all actives have a fitted effect of over 70% in size; also: potency is read from the fitted curve at half-maximal effect
# Sequence of Luciferin 4-monooxygenase (Photinus pyralis) (P08659 whole entry, looked up): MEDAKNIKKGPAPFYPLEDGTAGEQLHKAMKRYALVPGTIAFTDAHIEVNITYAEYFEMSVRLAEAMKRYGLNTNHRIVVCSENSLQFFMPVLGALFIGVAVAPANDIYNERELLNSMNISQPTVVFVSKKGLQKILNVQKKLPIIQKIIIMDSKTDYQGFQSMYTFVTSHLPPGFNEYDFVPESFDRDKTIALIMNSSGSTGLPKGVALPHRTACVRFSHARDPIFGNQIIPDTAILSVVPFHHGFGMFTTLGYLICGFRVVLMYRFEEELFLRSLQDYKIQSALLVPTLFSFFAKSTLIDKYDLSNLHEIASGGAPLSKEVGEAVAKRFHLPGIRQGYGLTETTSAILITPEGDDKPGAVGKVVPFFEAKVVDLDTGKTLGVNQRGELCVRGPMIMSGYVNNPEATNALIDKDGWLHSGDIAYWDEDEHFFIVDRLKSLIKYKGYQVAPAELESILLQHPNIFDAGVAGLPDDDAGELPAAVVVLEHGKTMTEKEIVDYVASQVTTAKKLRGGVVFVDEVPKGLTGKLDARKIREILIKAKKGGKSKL
# Outline: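 Purified P. pyralis luciferase at 10 nM in 50 mM Tris Acetate (final), luminescence read within 5 minutes of enzyme addition to compounds. Activity normalised to PTC124 versus DMSO; concentration-response curves classed by r2, magnitude and activity.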
# [3] = S16 Schwann cell viability assay (CellTiter-Glo assay) (AID 624031); also: nearly all actives have a fitted effect of over 70% in size; also: potency is read from the fitted curve at half-maximal effect
# Outline: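 Following overnight culture in 10% FBS DMEM, parental S16 rat Schwann cells are dosed for 24 h at 37 °C. Viability is read as CellTiter-Glo luminescence and expressed as % activity relative to DMSO (0%) and no-cell wells.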
# [4] = S16 Schwann cell PMP22 intronic element firefly luciferase assay (AID 624032); also: nearly all actives have a fitted effect of over 30% in size; also: potency is read from the fitted curve at half-maximal effect
# Outline: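 Rat S16 Schwann cells stably carrying firefly luciferase driven by a PMP22 intronic element, in 10% FBS, treated 24 h at 37 C. ONE-Glo luminescence normalized to PTC124 control and DMSO (0%); curves classed by r2, magnitude and activity.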
# [5] = S16 Schwann cell PMP22 intronic element beta-lactamase assay (AID 624044; calls by dose curve; also: nearly all actives have a fitted effect of over 15% in size; also: potency is read from the fitted curve at half-maximal effect)
# Outline: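 Rat S16 Schwann cells with beta-Lac driven by a PMP22 intronic element, compound-treated 24 h at 37 °C. LiveBLAzer FRET B/G read: 460 nm normalized to potassium clavulanate vs DMSO; 535 nm FRET as viability; concentration-effect curves classified.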
# [6] = molecular target: Glutaminase kidney isoform, mitochondrial (Homo sapiens) (UniProt O94925); assay: qHTS for Inhibitors of Glutaminase (GLS): LOPAC Validation (AID 624146);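 also: glutamate product detected by oxidase and peroxidase coupled Amplex red fluorescence gain; series mostly up to about 46 µM; nearly all actives have a fitted effect of over 60% in size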
# Sequence of Glutaminase kidney isoform, mitochondrial (Homo sapiens) (O94925 whole entry, looked up, canonical isoform): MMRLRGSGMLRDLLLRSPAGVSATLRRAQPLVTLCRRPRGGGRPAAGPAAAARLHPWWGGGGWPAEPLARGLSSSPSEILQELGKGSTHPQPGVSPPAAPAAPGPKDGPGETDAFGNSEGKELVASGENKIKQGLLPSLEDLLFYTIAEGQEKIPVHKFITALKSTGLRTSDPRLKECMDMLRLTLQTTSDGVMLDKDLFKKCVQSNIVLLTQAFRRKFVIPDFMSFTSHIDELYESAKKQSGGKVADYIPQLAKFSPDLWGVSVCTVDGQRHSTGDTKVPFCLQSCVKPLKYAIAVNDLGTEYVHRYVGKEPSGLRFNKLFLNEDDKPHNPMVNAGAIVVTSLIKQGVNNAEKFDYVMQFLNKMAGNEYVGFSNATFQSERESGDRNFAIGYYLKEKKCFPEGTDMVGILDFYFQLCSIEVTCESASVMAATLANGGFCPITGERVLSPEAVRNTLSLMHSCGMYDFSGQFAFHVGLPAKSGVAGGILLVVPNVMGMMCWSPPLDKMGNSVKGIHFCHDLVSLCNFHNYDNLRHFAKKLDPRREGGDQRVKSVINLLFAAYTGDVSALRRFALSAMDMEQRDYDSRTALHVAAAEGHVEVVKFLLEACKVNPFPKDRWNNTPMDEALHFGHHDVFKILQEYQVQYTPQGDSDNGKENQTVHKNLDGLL
# Outline: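 Compounds were pin-transferred onto hKGA, after which L-glutamine (1 mM solution) and a detection mix of glutamate oxidase, HRP and Amplex Red were added. Initial and 30 min RT fluorescence reads were collected.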
# [7] = qHTS of Trypanosoma Brucei Inhibitors: LOPAC Validation (AID 624147)
# Outline: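 Glycolytic pyruvate kinase of T. brucei was incubated with substrate, test compound and 130 uM ADP for 45 minutes at room temperature. Luminescent Kinase-Glo Plus signal was measured after 10 minutes.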
# [8] = qHTS assay for small molecule antagonists of retinoid X receptor alpha signaling (AID 588546; active = well fitted inhibition curve with a large enough effect in the signal ratio, with a control signal flat, not every such curve was filed as active; the % refers to the signal ratio;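 also: cells stimulated with 9-cis-retinoic acid as agonist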); settings: HEK293T RXRa-UAS-bla, beta-lactamase ratio, antagonist mode; measured here: W530 green channel, cytotoxicity proxy
# Outline: (§1)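 Beta-lactamase reporter inhibition, read as CCF4 fluorescence ratio (ex 405, em 460/530 nm) after 2 h at RT. HEK293T UAS-bla cells, 2500/well, were stimulated with 9-cis-RA at 500 or 100 nM final alongside test compound for 18 h at 37 C.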
# [9] = molecular target: Retinoic acid receptor RXR-alpha (Homo sapiens) (UniProt P19793); assay: as above; settings: HEK293T RXRa-UAS-bla, beta-lactamase ratio, antagonist mode
# Sequence of Retinoic acid receptor RXR-alpha (Homo sapiens) (P19793 whole entry, looked up): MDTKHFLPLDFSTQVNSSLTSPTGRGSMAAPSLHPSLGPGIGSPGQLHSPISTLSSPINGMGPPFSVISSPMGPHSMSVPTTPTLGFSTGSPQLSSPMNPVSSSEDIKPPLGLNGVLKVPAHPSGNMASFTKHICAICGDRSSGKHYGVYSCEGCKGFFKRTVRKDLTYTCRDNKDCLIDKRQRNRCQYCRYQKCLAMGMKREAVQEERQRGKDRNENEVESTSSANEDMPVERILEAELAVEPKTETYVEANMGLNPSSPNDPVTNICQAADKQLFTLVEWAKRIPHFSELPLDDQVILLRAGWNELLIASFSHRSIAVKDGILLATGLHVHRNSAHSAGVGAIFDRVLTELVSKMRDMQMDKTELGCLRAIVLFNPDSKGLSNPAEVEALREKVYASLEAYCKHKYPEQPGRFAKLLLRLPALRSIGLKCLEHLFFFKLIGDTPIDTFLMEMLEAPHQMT
# Outline: as §1
# [10] = molecular target: Thyroid hormone receptor beta (Homo sapiens) (UniProt P10828); assay: qHTS assay for small molecule antagonists of thyroid hormone receptor beta signaling (AID 588547; active = well fitted inhibition curve with a large enough effect in the signal ratio, with a control signal flat, not every such curve was filed as active; the % refers to the signal ratio;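 also: cells stimulated with 0.4 nM T3 agonist during compound exposure; series mostly up to about 77 µM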); settings: TR-UAS-bla HEK293, beta-lactamase ratio, antagonist mode, 18 h
# Sequence of Thyroid hormone receptor beta (Homo sapiens) (P10828 whole entry, looked up): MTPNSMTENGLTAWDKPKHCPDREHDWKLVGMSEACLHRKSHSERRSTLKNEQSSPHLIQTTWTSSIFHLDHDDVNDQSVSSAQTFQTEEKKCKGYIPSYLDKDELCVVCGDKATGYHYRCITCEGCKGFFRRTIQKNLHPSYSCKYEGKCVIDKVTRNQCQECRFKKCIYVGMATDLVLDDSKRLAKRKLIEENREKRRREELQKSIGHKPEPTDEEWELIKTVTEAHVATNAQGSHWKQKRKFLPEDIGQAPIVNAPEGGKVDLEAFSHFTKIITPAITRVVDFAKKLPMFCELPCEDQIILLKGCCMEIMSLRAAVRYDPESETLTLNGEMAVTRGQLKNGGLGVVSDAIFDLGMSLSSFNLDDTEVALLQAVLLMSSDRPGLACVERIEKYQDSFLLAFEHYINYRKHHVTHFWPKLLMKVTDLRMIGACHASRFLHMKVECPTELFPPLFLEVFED
# Outline: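 TR-UAS-bla GripTite HEK293 cells in 2% charcoal/dextran FBS medium; compounds 0.59 nM to 92 uM with T3 at 0.4nM final, 18 h at 37 C. Beta-lactamase read by CCF4 fluorescence (460/530 nm); Hill fits gave IC50 and efficacy.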
Compound,Potency [1],Potency [2],Potency [3],Potency [4],Potency [5],Potency [6],outcome [7],max response [8],max response [9],activity change % (negative = inhibition) [10]
COc1ccc(CN(CCN(C)C)c2ccccn2)cc1,12.6 µM (active) and 14.1 µM (active) and 8.91 µM (active),inactive,inactive,inactive,–,inactive,inactive,1.42%,2.77% (inactive),-10.9% (inactive)
C[C@]12CCC(=O)C=C1CC[C@@H]1[C@@H]2C(=O)C[C@@]2(C)[C@H]1CC[C@]2(O)C(=O)CO,inactive,–,–,–,–,inactive,inactive,12.6%,-20.1% (inactive),8.91% (inactive)
COc1cc(Cc2cnc(N)nc2N)cc(OC)c1OC,inactive,inactive,inactive,inactive,inactive,inactive,–,-17.2%,0.608% (inactive),-6.78% (inactive)
CCC(=O)c1ccc2c(c1)N(CCCN(C)C)c1ccccc1S2,2.51 µM (active) and 4.47 µM (active),inactive,–,–,–,–,–,–,–,–
CNCCC(Oc1ccccc1OC)c1ccccc1 (stereo not given),12.6 µM (active) and 6.31 µM (active),inactive,inactive,inactive,inactive,inactive,inactive,–,–,–
C[n+]1cc2c3c(ccc2c2ccc4cc5c(cc4c21)OCO5)OCO3,inactive,7.21 µM (active),3.22 µM (active),8.09 µM (active),15.8 µM (active),–,inactive,–,–,–
CC(=O)OCC1=C(C(=O)O)N2C(=O)[C@@H](NC(=O)Cc3cccs3)[C@H]2SC1,inactive,inactive,inactive,inactive,inactive,inactive,inactive,–,–,–
CCn1nc(C(=O)O)c(=O)c2cc3c(cc21)OCO3,inactive,inactive,inactive,inactive,inactive,inactive,inactive,–,–,–
Nc1ncn([C@@H]2O[C@H](CO)[C@@H](O)[C@H]2O)c(=O)n1,–,inactive,inactive,–,inactive,inactive,inactive,-15%,19.1% (inactive),–
O=C(O)CCCCCCCC(=O)O,–,inactive,inactive,inactive,inactive,inactive,–,-5.98%,0.796% (inactive),-5.44% (inactive)
Cc1cc(C)c(/C=C2\C(=O)Nc3ccccc32)[nH]1,25.1 µM (active) and 7.94 µM (active),inactive,inactive,inactive,inactive,inactive,inactive,–,–,–
NS(=O)(=O)c1cc2c(cc1Cl)NC(C1CC3C=CC1C3)NS2(=O)=O (stereo not given),inactive,inactive,inactive,inactive,inactive,inactive,inactive,–,–,–
Brc1c(NC2=NCCN2)ccc2nccnc12,inactive,inactive,inactive,inactive,–,–,–,–,–,–
CC(=O)Nc1nnc(S(N)(=O)=O)s1,inactive,inactive,inactive,–,–,inactive,–,-6.44%,-1.61% (inactive),-8.01% (inactive)
CN/C(=C\[N+](=O)[O-])NCCSCc1ccc(CN(C)C)o1,inactive,inactive,inactive,inactive,inactive,inactive,inactive,–,–,–
CCCCCN(CCCCC)C(=O)C(CCC(=O)O)NC(=O)c1ccc(Cl)c(Cl)c1 (stereo not given),inactive,inactive,inactive,inactive,inactive,inactive,inactive,–,–,–
NC(=O)N1c2ccccc2C=Cc2ccccc21,inactive,inactive,inactive,inactive,–,inactive,inactive,-1.27% and -13.7%,2.96% (inactive) and -0.41% (inactive),8.17% (inactive)
CCCCNC(=O)NS(=O)(=O)c1ccc(C)cc1,–,inactive,inactive,inactive,inactive,inactive,inactive,-0.0633%,-16.3% (inactive),-17.2% (inactive) and -10.1% (inactive)
CN=C(NC#N)NCCSCc1nc[nH]c1C,–,inactive,inactive,–,–,inactive,inactive,1.01%,4.57% (inactive),11.1% (inactive)
CC(=O)[C@]1(O)Cc2c(O)c3c(c(O)c2[C@@H](O[C@H]2C[C@H](N)[C@H](O)[C@H](C)O2)C1)C(=O)c1ccccc1C3=O,10 µM (active),inactive,32.2 µM (active),inactive,0.0999 µM (active),inactive,–,–,–,–
CC(=O)[C@@]1(O)CC[C@H]2[C@@H]3CCC4=CC(=O)CC[C@]4(C)[C@H]3CC[C@@]21C,inactive,inactive,inactive,inactive,inactive,inactive,inactive,9.81%,-1.98% (inactive),–
